Data reported in PubChem BioAssay (Tox21).
Inconclusive results are not listed. Entries that show only a call come without a potency. Active and inactive are the calls of the source. Unless noted, calls follow the shape of the dose curve; as a rule, active = well fitted curve in the direction sought with a large enough effect in the repeat runs; inconclusive = weak or mixed curves; inactive = no such curve, though single readings can be large; an effect the other way counts as inactive or inconclusive.

Legend:
[1] = qHTS assay for small molecules that induce genotoxicity in human embryonic kidney cells expressing luciferase-tagged ATAD5 (AID 651632); also: nearly all actives have a fitted effect of over 15% in size; also: potency is read from the fitted curve at half-maximal effect
How it was run: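 ATAD5-luc HEK293T, 2,000 cells/well; cpd or DMSO pin-transferred; 16 hr, 37C/5% CO2; Amplite 30 min RT; luminescence.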

[2] = qHTS assay for small molecule agonists of the p53 signaling pathway - cell viability (AID 651633; calls by dose curve; also: nearly all actives have a fitted effect of over 30% in size; also: potency is read from the fitted curve at half-maximal effect)
How it was run: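 Viability counter-read: CellTiter-Glo luminescence (30 min, room temperature) in the same p53RE-bla plates. These plates had been exposed to compounds for 16 h at 37 C.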

[3] = qHTS assay for small molecules that induce genotoxicity in human embryonic kidney cells expressing luciferase-tagged ATAD5 - cell viability (AID 651634; calls by dose curve; also: nearly all actives have a fitted effect of over 25% in size)
How it was run: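 Fluorescence from CellTiter-Fluor, reporting protease activity within live cells, served as the viability read-out. HEK293T cells carrying luciferase-tagged ATAD5 had been treated with compound for 15.5 hr at 37C.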

[4] = qHTS assay for small molecule disruptors of the mitochondrial membrane potential - cell viability (AID 720634; calls by dose curve; also: nearly all actives have a fitted effect of over 20% in size; also: potency is read from the fitted curve at half-maximal effect)
How it was run: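 Cells: HepG2, 2,000/well, attached overnight. Compound 1 hr, 37 C/5% CO2. +m-MPI dye, +CellTiter-Glo 30 min RT. Readout: luminescence (ATP).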

[5] = qHTS assay to test for compound auto fluorescence at 590 nm (red) in HepG2 cells (AID 720674)
How it was run: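 Red autofluorescence (Ex/Em 540/590 nm, Rose Bengal sodium equivalents) was measured in HepG2 cells, 2,000 per well in MEM plus 10% FBS, plated overnight at 37 C. Readings were taken 1 hr after adding 23 nL compound or DMSO, at 37 C and 5% CO2.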

[6] = qHTS assay to test for compound auto fluorescence at 535 nm (green) in HepG2 cells (AID 720675)
[7] = qHTS assay to test for compound auto fluorescence at 460 nm (blue) in HEK293 cells (AID 720678)
How it was run: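 Measured: blue fluorescence (Ex 405/Em 460 nm) of compound-treated HEK293 cells, incubated overnight at 37C with 5% CO2 and scaled to triamterene equivalents.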

[8] = qHTS assay to test for compound auto fluorescence at 590 nm (red) in HEK293 cells (AID 720679)
How it was run: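 Using HEK293 cells at 2,000 per well, the screen added 23 nL of each compound after cell attachment and incubated overnight (37C, 5% CO2). The plate reader then captured red-label fluorescence, Ex/Em 540/590nm.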

[9] = qHTS assay to test for compound auto fluorescence at 535 nm (green) in HEK293 cells (AID 720680)
[10] = qHTS assay to test for compound auto fluorescence at 460 nm (blue) in HEK293 cell free culture (AID 720681)
How it was run: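 Blue fluorescence (Ex 405/Em 460 nm, triamterene-equivalent) was read immediately after pin transfer of compound or DMSO into medium (DMEM, 10% FBS) without cells.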

[11] = qHTS assay to test for compound auto fluorescence at 535 nm (green) in HEK293 cell free culture (AID 720682)
How it was run: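 Green-channel intensity (Ex/Em 485/535 nm) was recorded from compound-treated wells containing only DMEM with 10% FBS. Fluorescein provided the equivalency standard.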

[12] = qHTS assay to test for compound auto fluorescence at 590 nm (red) in HEK293 cell free culture (AID 720683)
How it was run: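 Red-channel autofluorescence of compounds in culture medium (DMEM, 10% FBS), no cells, measured at 540/590 nm. Rose Bengal sodium is the reference fluorophore for equivalence.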

[13] = qHTS assay to test for compound auto fluorescence at 590 nm (red) in HepG2 cell free culture (AID 720684)
How it was run: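 Steps: dispense MEM/10% FBS medium, no cells; pin compound or DMSO vehicle; read red channel, Ex/Em 540/590 nm. Output given as Rose Bengal sodium equivalents.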

[14] = qHTS assay to test for compound auto fluorescence at 460 nm (blue) in HepG2 cell free culture (AID 720685)
How it was run: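 Compound (23 nL) or DMSO pinned into cell-free MEM with 10% FBS; blue fluorescence read at 405/460 nm excitation/emission, expressed as auto-fluorescence equivalency to triamterene.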

[15] = qHTS assay to test for compound auto fluorescence at 535 nm (green) in HepG2 cell free culture (AID 720686)
[16] = qHTS assay to test for compound auto fluorescence at 460 nm (blue) in HepG2 cells (AID 720687)
How it was run: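 Blue-channel autofluorescence (Ex/Em 405/460 nm, triamterene-equivalent) was measured after 1 hr compound exposure at 37 C, 5% CO2. Cells were HepG2, plated overnight at 37 C in MEM plus 10% FBS.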

[17] = target: Glucocorticoid receptor (Homo sapiens) (UniProt P04150); assay: qHTS assay to identify small molecule agonists of the glucocorticoid receptor (GR) signaling pathway (AID 720691; active = well fitted activation curve with a large enough effect in the signal ratio in the repeat runs, not every such curve was filed as active; the % refers to the signal ratio)
Sequence of Glucocorticoid receptor (Homo sapiens) (P04150 whole entry, looked up): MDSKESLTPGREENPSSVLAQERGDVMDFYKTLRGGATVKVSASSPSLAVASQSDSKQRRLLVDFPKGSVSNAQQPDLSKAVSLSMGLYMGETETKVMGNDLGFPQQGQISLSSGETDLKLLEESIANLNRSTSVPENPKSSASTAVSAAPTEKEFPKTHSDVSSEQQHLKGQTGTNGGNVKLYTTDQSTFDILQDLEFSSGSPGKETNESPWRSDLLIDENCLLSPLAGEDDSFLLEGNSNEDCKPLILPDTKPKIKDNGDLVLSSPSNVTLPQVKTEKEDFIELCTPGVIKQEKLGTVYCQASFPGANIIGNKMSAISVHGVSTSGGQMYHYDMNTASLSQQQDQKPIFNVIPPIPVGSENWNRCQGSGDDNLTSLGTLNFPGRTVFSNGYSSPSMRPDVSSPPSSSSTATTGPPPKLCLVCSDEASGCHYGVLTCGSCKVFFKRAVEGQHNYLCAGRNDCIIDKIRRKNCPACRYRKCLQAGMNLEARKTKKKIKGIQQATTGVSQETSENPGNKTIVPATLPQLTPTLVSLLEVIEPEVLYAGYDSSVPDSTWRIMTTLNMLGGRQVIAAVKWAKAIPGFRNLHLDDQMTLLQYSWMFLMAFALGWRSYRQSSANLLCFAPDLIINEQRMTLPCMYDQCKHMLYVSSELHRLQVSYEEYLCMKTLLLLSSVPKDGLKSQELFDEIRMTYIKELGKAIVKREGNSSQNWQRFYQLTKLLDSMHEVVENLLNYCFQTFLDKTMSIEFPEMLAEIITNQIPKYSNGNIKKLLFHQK
How it was run: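 Fluorescence intensity from LiveBLAzer B/G FRET substrate (2 h, room temperature) reports beta-lactamase expression driven by the glucocorticoid response element in GR-bla HeLa cells after 18 h compound exposure at 37 C.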

[18] = qHTS assay for small molecule disruptors of the mitochondrial membrane potential (AID 720635); also: potency is read from the fitted curve at half-maximal effect
How it was run: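 Mitochondrial membrane potential tracked with Mito-MPS dye, red aggregates (ex 540/em 590 nm) against green monomers (ex 490/em 535 nm). Compound treatment 1 hr at 37C, dye 30 min in HepG2.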

[19] = target: Glucocorticoid receptor (Homo sapiens) (UniProt P04150); assay: qHTS assay to identify small molecule antagonists of the glucocorticoid receptor (GR) signaling pathway (AID 720692; active = well fitted inhibition curve with a large enough effect in the signal ratio in the repeat runs, not every such curve was filed as active; the % refers to the signal ratio)
How it was run: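 HeLa GR-bla cells; cmpd + dex 5 nM final, 18 h 37 C; LiveBLAzer B/G FRET substrate 2 h RT; fluorescence intensity read. Antagonist mode, qHTS.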

Structure (SMILES)	Potency [1]	Potency [2]	Potency [3]	Potency [4]	outcome [5]	outcome [6]	outcome [7]	outcome [8]	outcome [9]	outcome [10]	outcome [11]	outcome [12]	outcome [13]	outcome [14]	outcome [15]	outcome [16]	Potency [17]	Potency [18]	Potency [19]
Cn1cnc2c(F)c(Nc3ccc(Br)cc3Cl)c(C(=O)NOCCO)cc21	inactive	inactive	inactive	inactive	inactive	inactive	inactive	inactive	inactive	inactive	inactive	inactive	inactive	inactive	inactive	inactive	inactive		
COc1ccc2nc(NC(=O)Nc3ccccc3)sc2c1	0.75 µM (active)	inactive	inactive	6.68 µM (active)	inactive	inactive	inactive	inactive	inactive	inactive		inactive	inactive	inactive	inactive	inactive		1.19 µM (active)	
CCCCCCCCCCCCOCCOS(=O)(=O)O	inactive	61.1 µM (active)	inactive	inactive	inactive	inactive	inactive	inactive	inactive	inactive	inactive	inactive	inactive	inactive	inactive	inactive			
CC1(O)CSC(C)(O)CS1 (stereo not drawn)	inactive	inactive	inactive	inactive		inactive	inactive	inactive	inactive	inactive	inactive	inactive	inactive	inactive	inactive	inactive			inactive
Nc1ccc(Oc2ccc(N)c(N)c2)cc1	30.6 µM (active)	inactive		inactive	inactive	inactive	inactive	inactive	inactive	inactive	inactive	inactive	inactive	inactive	inactive	inactive	inactive	17.2 µM (active)	
CN1CCN(C2=Nc3cc(F)ccc3Cc3ccccc32)CC1	inactive	inactive		inactive	inactive	inactive	inactive	inactive	inactive	inactive	inactive	inactive	inactive	inactive	inactive	inactive	inactive		inactive
Cc1nnc(SCC2=C(C(=O)O)N3C(=O)[C@@H](NC(=O)Cn4cnnn4)[C@H]3SC2)s1	inactive	inactive	inactive	inactive	inactive	inactive		inactive	inactive	inactive	inactive	inactive	inactive	inactive	inactive	inactive		inactive	
O=[N+]([O-])c1nccn1CO[C@@H](CO)[C@H](O)CO	inactive	inactive	inactive	inactive	inactive	inactive	inactive	inactive	inactive	inactive	inactive	inactive	inactive	inactive	inactive		inactive	inactive	inactive
